B1: chr12:16048344:16048345:+_ENSG00000023734_ENST00000419869|hu_hu|hu_hu_hu_mus_True|68_98 (ssRNA)
RNA: GGGAGUUCUACAGUCCGACGAUCAGAUCGUCCAUAAGUUAUAACCAAAAUCUCUCCUUCAGGAAUAUAUUCCAUACUGCUAACAGACAUAUUAAAAUUCAGAGAUUUCACUUCUGUCAUUGUGGCAUGAUCCCAGAGCCGAACCAACAGAGGAUUGAGCAUCA
B2: chr3:9848215:9848216:+_ENSG00000241553_ENST00000287613|perfect_dup|FALSE|FALSE (ssRNA)
RNA: GGGAGUUCUACAGUCCGACGAUCAUCACUGGGGCCAGUCACAGCCACUGGAGCUGGAGGUUGGUUUUUUUGUUUGUUUAAAAAAAAAAAAAAAAAGACAAAAAGGUUACAGUCUUCUACAAGCACAGAGUUUAGGUUUCAAGACAACAGAGGAUUGAGCAUCA
B3: chr14:76904501:76904502:+_ENSMUSG00000022010_ENSMUST00000022587|mus_mus|FALSE|FALSE (ssRNA)
RNA: GGGAGUUCUACAGUCCGACGAUCUCCAUCGCCACUGGUCUACACCAUUGGGAUUUCAUGCAAUUGCAGCCAAAUUAAAAAAACAGCCCCGUGGAAAAAAAAGAGAGAGGGCGGGAGGGAGCAAGCUCCAGCAGCCUGGUUCAACAACAGAGGAUUGAGCAUCA
B4: 122244776_122244896_1956_3pUTR_ENSMUSG00000039735_ENSMUST00000162409|mouse|control|control (ssRNA)
RNA: GGGAGUUCUACAGUCCGACGAUCGAAAAAGCACACAUCCUUUACACACACUUAGGCAGGACAGAAAGCAAAAGGCAUCGAUUAAGCUUCCACACCAGCAUCACUUGAACAGUAAGGCGUCAAAGAGUUUCUGGUGGCAGUAUUCAACAGAGGAUUGAGCAUCA
B5: chr3:176740097:176740098:-_ENSG00000177565_ENST00000430069|hu_mus|hu_hu_hu_mus_True|78_78 (ssRNA)
RNA: GGGAGUUCUACAGUCCGACGAUCUGUUUUGUAUACCACAAAAGGAGGCACUUUCAGUAUCUGUAAAAGGUGUUUAGUCCUAAAACAUACUCACCUAGAGGAUAACUCAGGAAAACAAUCUGUUACACUCUAAGACCUACUCCACAACAGAGGAUUGAGCAUCA
B6: 25243085_25243205_1728_CDS_ENSMUSG00000059669_ENSMUST00000075954|mouse|control|control (ssRNA)
RNA: GGGAGUUCUACAGUCCGACGAUCUCCUGAGCUCUUUUUUGAUUCGUUGUAUUUUUUUUCAAAAAGUUUCUUUUCAAGUAAGCUCACUUCUUCAUGGAGAGCAGAGGUCUUUAUUCUCAGUAAGAAGGAGAAGAUGUUUAGUAUCAACAGAGGAUUGAGCAUCA
B7: chr3:9848215:9848216:+_ENSG00000241553_ENST00000287613|perfect_dup|FALSE|FALSE (ssRNA)
RNA: GGGAGUUCUACAGUCCGACGAUCCAAUAACGUAUAAUCACUGGGACCAGUCACAGCCACUGGAGGUGGAGGUUUAAAAAAAAAAAAAAAAAAAAAGACAAAAAGGUUACAGUAUCCUACAAGCACAGAGUUUAAGUUUCAAGACAACAGAGGAUUGAGCAUCA

Over roughly 24,000 sequences, “enrichment r” has its median near 0.99; the highest 2% begin near 3.7. The entries come from a sample that favours the highest values as a whole.

For this experiment, the target named is T1, UNK ZnF1-3 (human, UniProt Q9C0B0 31-174).
T1 sequence: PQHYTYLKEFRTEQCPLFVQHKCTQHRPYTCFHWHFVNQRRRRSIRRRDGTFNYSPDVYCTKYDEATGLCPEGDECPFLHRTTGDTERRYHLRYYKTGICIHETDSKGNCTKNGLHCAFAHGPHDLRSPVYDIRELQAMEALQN
The experiment is described as follows: nsRBNS (natural sequence RNA bind-n-seq); RBNS binding buffer (assumed for nsRBNS): 25 mM Tris pH 7.5, 150 mM KCl, 3 mM MgCl2, 0.01% Triton X-100, 500 ug/ml BSA, 20 U/ml SUPERase-In, 4 C; UNK is unkempt and MSI1 is Musashi-1; names of the RNAs are library labels; protein concentration not given here; high values mean tight binding.
B1 returned a binding signal of 1.19 enrichment R. In the case of B2 it was 9.16 enrichment R; in that of B3, 2.68 enrichment R. B4 registered a binding signal of 1.73 enrichment R.

The molecule B5 registered a binding signal of 0.869 enrichment R. In the case of B6 it was 0.743 enrichment R.

With B7, the binding signal was 9.16 enrichment R.

The values are drawn from PMC12136788.
